# Measured values published in PubChem BioAssay (Tox21).
# “And” between values parts separate entries of the source, which are not always exact repeats. Identical values can stand only once. Results filed as inconclusive are left out. A call without a number means that no potency is given here. A structure can be active in one record and inactive in another. The source made the active and inactive calls. Unless noted, calls come from the whole dose curve; as a rule, active = well fitted curve in the direction sought with a large enough effect in the repeat runs; inconclusive = weak or mixed curves; inactive = no such curve, though single readings can be large; an effect the other way counts as inactive or inconclusive.
# What was measured:
# [1] = qHTS assay to identify small molecule agonists of the NFkB signaling pathway (AID 1159509; active = well fitted curve in the direction sought with a large enough effect in the signal ratio in the repeat runs, not every such curve was filed as active; the % refers to the signal ratio)
# Outline: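 Agonist activity was read as beta-lactamase-driven FRET change (460 and 530 nm emission, 405 nm excitation) following 1.5 hr substrate loading at room temperature. Beforehand, ME-180 NFkB-bla reporter cells were treated with compounds for 5 hr at 37 C.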
# [2] = qHTS assay to identify small molecule agonists of the endoplasmic reticulum stress response signaling pathway (AID 1159516; active = well fitted activation curve with a large enough effect in the signal ratio in the repeat runs, not every such curve was filed as active; the % refers to the signal ratio)
# Outline: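 Cells are seeded at 1,500 per well and incubated overnight. Compounds in DMSO are added for 5 hr at 37 C, then beta-lactamase FRET substrate for 2 hr at room temperature, and fluorescence at 460 and 530 nm is measured.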
# [3] = qHTS assay to identify small molecule agonists of the endoplasmic reticulum stress response signaling pathway - cell viability counter screen (AID 1159517; calls by dose curve;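 note: HeLa cells carrying an ER stress response element beta-lactamase reporter; nearly all actives have a fitted effect of over 50% in size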)
# Outline: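 Cpd-treated ESRE-bla HeLa (5 hr, 37 C) → LiveBLAzer 2 hr RT → CellTiter-Glo 30 min RT → luminescence.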
# [4] = qHTS assay to identify small molecule antagonists of the retinoid-related orphan receptor gamma (ROR-gamma) signaling pathway - cell viability counter screen (AID 1159520); note: nearly all actives have a fitted effect of over 50% in size
# Outline: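 Tet-on ROR gamma CHO cells (1,000/well) were plated 4 hr, given compounds in DMSO for 2 hr at 37 C, then induced with 1 uM final doxycycline for 16 hr. Viability was read as ATP by CellTiter-Glo luminescence after 30 min.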
# [5] = target: Nuclear receptor ROR-gamma (Homo sapiens) (UniProt P51449); test: qHTS assay to identify small molecule antagonists of the retinoid-related orphan receptor gamma (ROR-gamma) signaling pathway (AID 1159521; note: nearly all actives have a fitted effect of over 50% in size; note: potency is the fitted concentration of half-maximal effect)
# Outline: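 Inducible-expression reporter assay: doxycycline (1 uM final) switched on RORγ in CHO cells bearing a ROR response element-luciferase construct, with test compounds present from 2 h beforehand. Decreased luminescence after 16 h defined antagonist activity.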
# [6] = qHTS assay to identify small molecule agonists of the AP-1 signaling pathway - cell viability counter screen (AID 1159525; calls by dose curve; note: nearly all actives have a fitted effect of over 55% in size; note: potency is the fitted concentration of half-maximal effect)
# Outline: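 Each titration point was normalised to DMSO and tetra n-octyl ammonium bromide controls. The read was Cell Titer Glo luminescence after 30 min at RT, following 5 h compound exposure of ME-180 AP-1-bla cells at 37 °C.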
# [7] = qHTS assay to identify small molecule agonists of the AP-1 signaling pathway (AID 1159526; calls by dose curve)
# [8] = target: Retinoic acid receptor RXR-alpha (Homo sapiens) (UniProt P19793); test: qHTS assay to identify small molecule agonists of the RXR signaling pathway (AID 1159527; calls by dose curve; note: nearly all actives have a fitted effect of over 35% in size; note: potency is the fitted concentration of half-maximal effect)
# Retinoic acid receptor RXR-alpha (Homo sapiens), sequence (P19793 whole entry, looked up): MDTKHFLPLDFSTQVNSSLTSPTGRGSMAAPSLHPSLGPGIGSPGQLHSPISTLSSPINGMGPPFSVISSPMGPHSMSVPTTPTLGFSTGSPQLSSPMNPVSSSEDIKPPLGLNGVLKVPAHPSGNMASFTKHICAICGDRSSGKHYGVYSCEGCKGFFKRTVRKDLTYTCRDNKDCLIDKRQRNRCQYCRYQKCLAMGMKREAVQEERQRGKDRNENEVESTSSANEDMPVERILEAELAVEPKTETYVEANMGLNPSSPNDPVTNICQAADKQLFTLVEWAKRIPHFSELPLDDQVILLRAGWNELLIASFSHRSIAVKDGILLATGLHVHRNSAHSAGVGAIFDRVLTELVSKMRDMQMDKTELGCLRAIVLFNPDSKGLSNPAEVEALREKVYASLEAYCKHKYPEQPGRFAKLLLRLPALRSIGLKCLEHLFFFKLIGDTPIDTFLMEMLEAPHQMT
# Outline: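 Compounds in DMSO were added to RXR-alpha-UAS-bla HEK 293T cells kept in 2% charcoal-stripped serum, and incubated 16 hr at 37 C with 5% CO2. Reporter signal came from a 2 hr B/G FRET substrate step.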
# [9] = qHTS assay to identify small molecule agonists of the RXR signaling pathway - cell viability counter screen (AID 1159529); note: nearly all actives have a fitted effect of over 50% in size; note: potency is the fitted concentration of half-maximal effect
# Outline: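 Counter screen: CellTiter-Glo luminescence. Cells: RXR-alpha-UAS-bla HEK 293T. Medium: 2% charcoal-stripped FBS. Treatment: 16 h, 37 C. Reagent incubation: 30 min, RT.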
# [10] = qHTS assay to identify small molecule antagonists of the retinoid acid receptor (RAR) signaling pathway - cell viability counter screen (AID 1159551); note: nearly all actives have a fitted effect of over 35% in size
# Outline: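 Cells (C3RL4) are plated, incubated overnight, dosed with compound in DMSO, then given retinol at 1 uM final. After 6 h at 37 C, CellTiter-Glo is added and luminescence read following 30 min at room temperature.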
# [11] = qHTS assay to identify small molecule antagonists of the retinoic acid receptor (RAR) signaling pathway (AID 1159552; note: nearly all actives have a fitted effect of over 50% in size)
# Outline: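 Antagonism of retinol-induced RARE reporter activity was measured in C3RL4 cells. Exposure to compounds and 1 uM final retinol lasted 6 hr at 37 C, with luminescence as endpoint.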
# [12] = qHTS assay to identify small molecule agonists of the retinoic acid receptor (RAR) signaling pathway (AID 1159553); conditions: C3RL4 RARE luciferase reporter, agonist, 6 h; activation: at 73.3 µM (top of the series) unless noted
# Outline: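 Seed C3RL4 reporter cells at 1,000 per well and incubate overnight at 37 C. Add compounds in DMSO, incubate 6 hr. Add luciferase reagent, wait 30 min at room temperature, read luminescence.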
# [13] = target: Luciferin 4-monooxygenase (Photinus pyralis) (UniProt P08659); test: qHTS assay to identify small molecule inhibitors of firefly luciferase (AID 1224835); note: nearly all actives have a fitted effect of over 25% in size; note: potency is the fitted concentration of half-maximal effect
# Luciferin 4-monooxygenase (Photinus pyralis), sequence (P08659 whole entry, looked up): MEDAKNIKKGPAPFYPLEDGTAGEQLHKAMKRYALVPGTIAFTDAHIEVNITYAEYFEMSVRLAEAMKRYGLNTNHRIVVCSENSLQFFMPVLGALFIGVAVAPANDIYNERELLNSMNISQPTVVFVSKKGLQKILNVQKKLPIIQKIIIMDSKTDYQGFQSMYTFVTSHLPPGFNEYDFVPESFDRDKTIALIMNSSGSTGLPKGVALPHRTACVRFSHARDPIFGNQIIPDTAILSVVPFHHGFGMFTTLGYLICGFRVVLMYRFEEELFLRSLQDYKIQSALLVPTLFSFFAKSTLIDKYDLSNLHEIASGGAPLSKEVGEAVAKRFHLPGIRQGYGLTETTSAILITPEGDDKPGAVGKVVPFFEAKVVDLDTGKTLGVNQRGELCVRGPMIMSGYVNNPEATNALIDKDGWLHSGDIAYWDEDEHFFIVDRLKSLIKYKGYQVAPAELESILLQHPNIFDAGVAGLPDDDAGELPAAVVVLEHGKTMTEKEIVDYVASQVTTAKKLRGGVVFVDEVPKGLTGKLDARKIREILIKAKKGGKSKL
# Outline: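 Quantitative HTS format; KM concentrations of both substrates. Purified P. pyralis FLuc activity quantified from luminescence images.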
# [14] = qHTS assay to identify small molecule agonists of the constitutive androstane receptor (CAR) signaling pathway - cell viability counter screen (AID 1224836); note: nearly all actives have a fitted effect of over 45% in size
# Outline: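 Double-stable HepG2 hepatoma cells (hCAR plus CYP2B6-2.2kb) are treated for 23 h at 37 C with test compounds in 15-point concentration series. PK11195 at 0.75 uM final is co-added. Cell viability is quantified by CellTiter-Fluor.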
# [15] = qHTS assay to identify small molecule antagonists of the constitutive androstane receptor (CAR) signaling pathway - cell viability counter screen (AID 1224837); note: nearly all actives have a fitted effect of over 45% in size
# Outline: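 Viability was measured with CellTiter-Fluor in a HepG2 line carrying stably transfected hCAR and a CYP2B6-2.2kb construct. Cells were exposed for 23 hr at 37 C to 15 compound concentrations with 50 nM CITCO as agonist.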
# [16] = target: Nuclear receptor subfamily 1 group I member 3 (Homo sapiens) (UniProt Q14994); test: qHTS assay to identify small molecule antagonists of the constitutive androstane receptor (CAR) signaling pathway (AID 1224838);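 note: HepG2 cells stably expressing hCAR with CYP2B6 luciferase reporter stimulated by CITCO; nearly all actives have a fitted effect of over 40% in size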; note: potency is the fitted concentration of half-maximal effect
# Nuclear receptor subfamily 1 group I member 3 (Homo sapiens), sequence (Q14994 whole entry, looked up): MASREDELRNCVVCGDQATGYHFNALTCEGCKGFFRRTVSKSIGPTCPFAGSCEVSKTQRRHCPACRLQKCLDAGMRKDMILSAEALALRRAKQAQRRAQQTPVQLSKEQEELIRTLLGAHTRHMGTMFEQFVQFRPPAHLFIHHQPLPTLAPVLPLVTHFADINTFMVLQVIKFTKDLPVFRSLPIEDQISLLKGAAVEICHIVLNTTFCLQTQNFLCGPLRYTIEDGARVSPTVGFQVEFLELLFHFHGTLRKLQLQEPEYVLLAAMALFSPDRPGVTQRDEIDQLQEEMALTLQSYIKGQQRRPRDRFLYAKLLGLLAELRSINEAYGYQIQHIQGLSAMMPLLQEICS
# Outline: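 Antagonist mode used CITCO at a final 50 nM to activate CAR in human hepatoma HepG2 cells carrying stable hCAR and a 2.2 kb CYP2B6 promoter-luciferase construct. Compounds were tested at 15 concentrations over 24 h, with luminescence as the end point.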
# [17] = qHTS assay to identify small molecule antagonists of the estrogen related receptor (ERR) signaling pathway from Tox21 library - cell viability counter screen (AID 1224834); note: nearly all actives have a fitted effect of over 30% in size
# Outline: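 ERR cells, 2,000/well; 6 h settle at 37 C/5% CO2; pin-tool compound transfer in DMSO; 17.5 h at 37 C; CellTiter-Fluor, 30 min; fluorescence intensity.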
# [18] = qHTS assay to identify small molecule antagonists of the estrogen related receptor (ERR) signaling pathway - cell viability counter screen (AID 1224818)
# Outline: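 ERR cells, 2,000/well; 6 h settle at 37 C/5% CO2; compound pin transfer (DMSO); 17.5 h at 37 C; CellTiter-Fluor, 30 min, fluorescence read.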
# [19] = qHTS assay to identify small molecule antagonists of the estrogen related receptor signaling pathway with the pleiotropic PPARgamma coactivator (PGC) cell viability counter screen (AID 1224822;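 note: viability read after 17.5 h compound exposure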)
# Outline: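 Multiplexed viability counter screen run in PGC/ERR cells treated with compounds for 17.5 h at 37 C; live-cell protease signal measured by CellTiter-Fluor fluorescence.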
SMILES,outcome [1],outcome [2],outcome [3],Potency [4],Potency [5],Potency [6],Potency [7],Potency [8],Potency [9],outcome [10],Potency [11],Potency [12],Potency [13],Potency [14],Potency [15],Potency [16],Potency [17],outcome [18],outcome [19]
c1cc2c3c(cccc3c1)CC2,inactive,inactive,inactive,inactive,inactive,inactive,inactive,inactive,inactive,inactive,inactive,inactive,inactive,inactive,inactive,inactive,–,–,–
Nc1ccccc1C(=O)O,inactive,inactive,inactive,inactive,–,inactive,inactive,inactive,inactive,inactive,inactive,inactive,inactive,inactive,inactive,inactive,inactive,–,–
Cc1ccc(N)cc1Cl,inactive,inactive,inactive,–,inactive,inactive,inactive,inactive,inactive,inactive,inactive,inactive,inactive and 56.4 µM (active),inactive,inactive,inactive,inactive,–,–
O=[N+]([O-])c1ccc(Oc2ccc(Cl)cc2Cl)cc1,inactive,inactive,inactive,–,inactive,inactive,inactive,696 nM (active),43.9 µM (active) and inactive,inactive,–,–,inactive,inactive,inactive,inactive,inactive,–,–
CCCCOC(=O)c1ccccc1C(=O)OCCCC,inactive,inactive,inactive,–,inactive,inactive,–,inactive,inactive,inactive,inactive,inactive,inactive,inactive,inactive,inactive,inactive,–,–
Nc1ccc(Br)cc1,inactive,inactive,inactive,–,inactive,inactive,inactive,inactive,inactive,inactive,inactive,inactive,inactive,inactive,inactive,inactive,–,–,–
CCOP(=S)(OCC)Oc1cnc2ccccc2n1,inactive,inactive,inactive,–,–,inactive,inactive,–,inactive,inactive,inactive,inactive,inactive,inactive,inactive,inactive,inactive,–,–
CCNc1nc(NC(C)(C)C)nc(SC)n1,inactive,inactive,inactive,–,–,inactive,inactive,–,inactive and 49 µM (active),inactive,inactive,inactive,inactive,inactive,inactive,–,–,–,–
CCc1cccc(C)c1N(C(=O)CCl)C(C)COC (configuration not stated),inactive,inactive,inactive,–,–,inactive,inactive,inactive,inactive,inactive,inactive,inactive,inactive,inactive,inactive,inactive,–,–,–
CC(=O)C=C(C)C,inactive,inactive,inactive,inactive,inactive,inactive,inactive,inactive,inactive,inactive,–,inactive,inactive,inactive,inactive,inactive,inactive,–,–
CC(C)(Cl)Cl,inactive,inactive,inactive,inactive,–,inactive,inactive,inactive,inactive,inactive,inactive,inactive,inactive,inactive,inactive,inactive,inactive,–,–
CCCN(CCC)c1c([N+](=O)[O-])cc(C(F)(F)F)cc1[N+](=O)[O-],inactive,inactive,inactive,–,inactive,inactive,inactive,–,inactive,inactive,–,–,inactive,inactive,inactive,inactive,–,–,–
Cn1cc(-c2ccccc2)c(=O)c(-c2cccc(C(F)(F)F)c2)c1,inactive,inactive,inactive,inactive,inactive,inactive,inactive,inactive,inactive,inactive,inactive,inactive,inactive,inactive,inactive,inactive,–,–,–
NCC(O)c1ccc(O)cc1 (configuration not stated),inactive,inactive,inactive,–,inactive,inactive,inactive,inactive,inactive,inactive,inactive,inactive,inactive,inactive,inactive,inactive,inactive,inactive,inactive
CCN(CC)CCO,inactive,inactive,inactive,inactive,inactive,inactive,inactive,–,inactive,inactive,–,–,inactive,inactive,inactive,inactive,–,–,–
Clc1ccccc1Cl,inactive,inactive,inactive,–,inactive,inactive,inactive,inactive,inactive,inactive,inactive,inactive,inactive,inactive,inactive,inactive,inactive,–,–
CCC[N+](=O)[O-],inactive,inactive,inactive,–,4.25 µM (active) and inactive,15.2 µM (active) and inactive,inactive,inactive,30.3 µM (active) and inactive,inactive,–,–,34.9 µM (active) and inactive,–,–,8.48 µM (active) and inactive,–,–,–
O=NN1CCCCCCC1,inactive,inactive,inactive,inactive,–,inactive,inactive,inactive,inactive,inactive,inactive,inactive,inactive,inactive,inactive,inactive,inactive,–,–
ClCCBr,inactive,inactive,inactive,inactive,inactive,inactive,inactive,inactive,inactive,inactive,–,–,inactive,inactive,inactive,inactive,inactive,–,–
C#CC(C)(C)NC(=O)c1cc(Cl)cc(Cl)c1,inactive,inactive,inactive,–,inactive,inactive,inactive,inactive,inactive,inactive,inactive,inactive,inactive,inactive,inactive,inactive,inactive,–,–
